High-throughput results from PubChem BioAssay.
NPR2 activator: GC-B (human) receptor activation | hit rate 0.11% among 370,000 | AID 1920062 | P20594 | HEK293-GC-B cells, CNP EC30, cGMP TR-FRET; 0% at EC30 CNP, 100% saturating CNP | activation, % at 10 µM;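 active = activation at 10 µM reaching about 35% in either raw or pattern-adjusted values, limit read from the data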
Target sequence (P20594 whole entry, looked up): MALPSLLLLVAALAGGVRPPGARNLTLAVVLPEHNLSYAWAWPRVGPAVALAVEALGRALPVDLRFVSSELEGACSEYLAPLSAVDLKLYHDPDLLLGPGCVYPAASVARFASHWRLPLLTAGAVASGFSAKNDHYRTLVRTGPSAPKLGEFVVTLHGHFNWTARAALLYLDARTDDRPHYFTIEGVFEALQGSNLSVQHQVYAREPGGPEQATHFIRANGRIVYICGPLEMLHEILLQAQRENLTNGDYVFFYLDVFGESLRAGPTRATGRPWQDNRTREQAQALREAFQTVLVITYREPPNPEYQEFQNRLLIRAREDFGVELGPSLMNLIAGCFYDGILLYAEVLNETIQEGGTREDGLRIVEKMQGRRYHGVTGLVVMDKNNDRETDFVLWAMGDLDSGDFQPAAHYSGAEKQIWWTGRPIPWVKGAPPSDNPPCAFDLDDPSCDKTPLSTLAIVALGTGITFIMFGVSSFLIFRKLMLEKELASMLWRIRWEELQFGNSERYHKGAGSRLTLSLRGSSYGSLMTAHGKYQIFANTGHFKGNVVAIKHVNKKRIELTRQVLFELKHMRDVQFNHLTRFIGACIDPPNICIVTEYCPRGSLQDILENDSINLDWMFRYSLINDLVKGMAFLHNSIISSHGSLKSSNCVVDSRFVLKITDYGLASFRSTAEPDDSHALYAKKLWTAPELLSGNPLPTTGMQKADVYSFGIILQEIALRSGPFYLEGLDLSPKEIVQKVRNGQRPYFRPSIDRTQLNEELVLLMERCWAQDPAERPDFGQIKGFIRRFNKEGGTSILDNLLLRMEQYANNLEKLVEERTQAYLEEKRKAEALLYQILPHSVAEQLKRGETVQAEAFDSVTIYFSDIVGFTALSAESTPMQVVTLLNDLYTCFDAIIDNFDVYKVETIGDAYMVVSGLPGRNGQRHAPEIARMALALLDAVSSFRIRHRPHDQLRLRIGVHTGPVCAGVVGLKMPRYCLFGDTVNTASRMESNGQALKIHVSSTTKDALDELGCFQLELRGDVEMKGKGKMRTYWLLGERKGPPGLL
GC-A act: GC-A (human) enzyme activation; P16066; HEK293 GC-A cells, cGMP TR-FRET, EC30 ANP; 0% at EC30 ANP, 100% saturating ANP; activation, % at 10 µM; hit rate 0.14% among 370,000; in the data active = activation above about 40%
HDAC3 inhib: blocks human histone deacetylase 3; O15379; recombinant HDAC3, fluorogenic peptide/trypsin coupled, fluorescence; inhibition, % at 8.3 µM; hit rate 0.15% among 320,000; in the data active = inhibition above about 26%, passing the limit was not always enough; inconclusive = no clear call, values can overlap the other calls
ALR inh: blocks human ALR sulfhydryl oxidase activity | purified ALR, DTT oxidation, H2O2 HRP-luminol luminescence | hit rate 3.8% among 290,000 | AID 485317 | P55789 | inhibition, % (concentration not given with the values);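 active = mean replicate inhibition above about 79%, with every replicate also reaching it, limit read from the data; inconclusive = only one of the two criteria met; inactive = mean below limit and not every replicate reaching it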
Active calls of the source: *; ? = inconclusive; / = no result given. The full list was thinned out, with hits kept by preference.

SMILES	NPR2 activator	GC-A act	HDAC3 inhib	ALR inh
COc1ccc(C2c3[nH]c4ccccc4c3CCN2C(=O)c2cc3ncccn3n2)c(F)c1 (centres undefined)	37*	38	4	0
COC(=O)[C@]12C[C@H](CC(=O)NCCc3ccccc3OC)C(=O)N(Cc3ccc(Cl)cc3Cl)C1=C[C@H](COCc1ccccc1)O[C@@H]2C	3	-6	/	/
O=c1[nH]c(/C=C/c2ccccc2F)nc2ccccc12	-13	-8	-3	-4
CC(=O)N1CCN=C1SCc1ccccc1	0	3	0	3
N#Cc1ccc(/C=N/NC(=S)Nc2ccc(S(=O)(=O)N3CCOCC3)cc2)cc1	-3	-5	1	1
COC(=O)c1ccc2nc(-c3ccc(C#N)cc3)c(Cc3cccc(F)c3)n2c1	24	24	/	/
COc1ccccc1N1C(=O)CC(N(O)c2ccccc2)C1=O (centres undefined)	4	-1	-1	36
CCOC(=O)CSc1cc(C)c(C#N)c2nc3ccccc3n12	4	17	1	99*
COc1ccc(NC2CCCN(C(=O)COc3ccc(C)cc3)C2)cc1 (centres undefined)	4	0	12	90*
CCOC(=O)c1ccc(S(=O)(=O)Nc2cc(C(=O)O)ccc2Cl)cc1	-2	3	8	99*
CCCCCC(=O)Nc1ccccc1N1CCOCC1	2	1	-4	99*
CCC(CC)NCC(O)COc1ccc(Br)cc1 (centres undefined)	-7	-4	-2	-6
COc1ccc(NC2CCCN(C(=O)CCN3CCOCC3)C2)cc1 (centres undefined)	-4	0	-1	99*
COc1ccc(/C=C/C(=O)NC(=S)NNC(=O)c2cc(OC)c(OC)c(OC)c2)cc1OC	-1	1	1	57
Cc1ccc(NC2CCCN(C(=O)c3cccnc3)C2)cc1C (centres undefined)	3	1	3	93*
c1ccc(Cn2c(-c3cncs3)nc3ccccc32)cc1	3	10	-2	1
Cc1cc(C)nc(NS(=O)(=O)c2ccc(NS(=O)(=O)c3ccc(F)c(F)c3)cc2)n1	2	6	/	/
O/N=C(\COc1ccccc1O)c1ccccc1	4	4	-2	77*
COC(=O)[C@@]1(Sc2ccccc2)CC(=O)N[C@@H]1c1ccccc1	-1	6	/	/
N#CCC(=O)Nc1ccc(C(=O)NCC(c2ccco2)N2CCCCC2)cc1 (centres undefined)	2	4	5	52
O=C(Oc1ccccc1)n1c(=S)oc2ccccc21	-3	6	3	14
Cc1cc(-c2n[nH]c(=S)n2-c2ccccc2)nn1C	4	5	9	42
N#Cc1c(-c2ccccc2)nc(SCC(=O)Nc2ccccc2)[nH]c1=O	4	6	6	98*
COc1cc(NS(=O)(=O)c2ccc(NC(=O)/C=C/c3cccc([N+](=O)[O-])c3)cc2)ncn1	-3	0	2	89*
O=S1(=O)N[C@H](Cc2ccccc2)COc2cc(N3CCCC3)ccc21	-3	2	/	/
SMILES	NPR2 activator	GC-A act	HDAC3 inhib	ALR inh
c1ccc(N2CCN(c3c4c(nc5ncnn35)CCC4)CC2)cc1	-5	2	4	/
C=CCN1C(=O)[C@@H](CC(=O)NCc2cccc3ccccc23)[C@]2(C(=O)OCC)CCCCC/C=C/12	-10	-3	/	/
COC(=O)C1=C(Nc2cc(Cl)cc(Cl)c2)CSC1	3	-2	-2	99*
CCOC(=O)C1=CCN(S(C)(=O)=O)C1c1ccc(C)cc1 (centres undefined)	-8	-1	/	/
COc1cc(C(=O)NS(=O)(=O)c2ccccc2C)ccc1Cc1cn(C)c2ccc(NC(=O)OC3CCCC3)cc12	/	/	8	97*
Nc1ccc(NC(=O)CCN2CCOCC2)cc1	-4	-3	2	93*
COc1cc(C(C)=O)ccc1Oc1ncnc2c1cnn2-c1ccc(F)cc1	-2	47*	13	-8
COc1ccc(-c2nc(CC(=O)O)cs2)cc1OC	-1	0	-50	1
COc1ccc(/C=C/C(=O)NC(=S)NNC(=O)c2ccco2)cc1OC	0	0	3	85*
Cc1ccc(-c2nc(Nc3cccc(O)c3)c3ccccc3n2)cc1	-6	5	-3	-129
Cc1ccc(Sc2nc(-c3ccccc3)nnc2C(F)(F)F)cc1	-6	3	-2	98*
COc1ccc(S(=O)(=O)/N=C2/NC(=O)/C(=C\c3ccco3)S2)cc1	1	-2	?	-5
O=C(NCc1ccccc1)C(c1cc2ccccc2o1)n1c(=O)c(-c2cc3ccccc3[nH]2)nc2ccccc21 (centres undefined)	1	5	/	/
Cc1cc(C(=O)CSc2nn3c(=O)c(C(C)(C)C)nnc3s2)c(C)n1C	-9	-1	3	92*
Brc1ccc(Cn2c(-c3cncs3)nc3ccccc32)cc1	5	53*	6	-8
O=[N+]([O-])c1ccc(Cl)c(/C=N/n2c(COc3ccccc3)n[nH]c2=S)c1	-11	3	-2	96*
CCOC(=O)N1CCN(S(=O)(=O)c2c(C(=O)N3CCCCC3)c(C)n(C)c2C)CC1	3	1	-2	3
CCSc1ncc(/C=N/Nc2ccccc2)n1C	-4	0	13	99*
CCc1ccc(C(C(=O)NC2CCCC2)N(C(=O)/C=C/C(=O)Nc2cc(C)on2)c2ccccc2C)cc1 (centres undefined)	-4	-11	1	-5
COc1cc(-c2cc(NC(C)=O)c3ncc(-c4ccc(C(C)=O)cc4)n3c2)cc(OC)c1OC	46*	46*	/	/
Cc1ccc(C)c(-c2cc(C(=O)NC3CC3)c3ccccc3n2)c1	3	2	8	94*
Cc1ccc(C)c(S(=O)(=O)Nc2ccc(O)c3ccccc23)c1	-2	0	5	85*
COC(=O)/C=C/C(=O)Nc1ccc(O)c(Cl)c1	-10	-6	-3	100*
O=C(N/N=C/c1ccc(OC(F)F)cc1OC(F)F)c1ccc(Br)cc1	-2	-3	4	0
O=C(CSC1=NC2(CCCCC2)N=C1c1ccccc1)Nc1ccc2c(c1)OCCO2	-4	-2	-2	98*
SMILES	NPR2 activator	GC-A act	HDAC3 inhib	ALR inh
COc1ccccc1NC(=O)OC1CC2CC1[C@H]1CCCCN1[C@H]2Cc1ccccc1 (some centres undefined)	-2	-7	/	/
CC(=O)c1cc2c(cc1NC(=O)c1ccc(C)cc1)OCO2	/	/	-7	-1
CCc1nnc2n1N=C(c1ccc(Br)cc1)CS2	0	-1	1	5
Nn1c(SCC(=O)Nc2ccc(N3CCOCC3)cc2)nnc1-c1ccccc1F	2	-1	-1	99*
CCOc1nc(Oc2cccc(C(=O)O)c2)nc(Oc2cccc(C(=O)O)c2)n1	2	2	6	97*
Cc1nc(=O)c(-c2ccccc2)c(C)n1-c1ccccc1Cl	8	-8	-2	-18
O=C(Nn1cnnc1)c1ccc(Cl)c([N+](=O)[O-])c1	-4	1	-14	/
N#CC1=C(N)Oc2cc(O)ccc2C1c1ccc(Br)s1 (centres undefined)	-6	75*	4	1
COCCn1nnnc1C(CC(C)C)N1CCN(c2ccccc2)CC1 (centres undefined)	5	2	-1	93*
CCC(c1nnnn1Cc1ccccc1)N1CCN(c2ccc(OC)cc2)CC1 (centres undefined)	0	-4	-1	96*
